The source made the active and inactive calls.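 How the source made its calls: active means viability loss from added drug above about 55%, and viability with drug at most 40%, in both replicates (limit read from the data, passing the limit was not always enough); inconclusive means both conditions met in only one replicate; inactive means neither replicate meets both conditions.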
Assay: MRP1 drug-resistance reversers in H69AR cells – cell-based, doxorubicin co-treatment, pilot screen (AID 601)
Details: H69AR cells + 2 uM doxorubicin, CellTiter-Glo, 72 h; at 10 µM; stronger effect = higher value

SMILES	differential viability (reversal)
CCC(c1nnnn1CCOC)N(Cc1ccc(C)cc1)Cc1cc2cc(OC)ccc2[nH]c1=O (stereo not given)	7.76% (inactive)
COc1ccccc1-c1nnc(SCc2ccccn2)n1C	-10.8% (inactive)
CCCCOCCCNC(=O)c1ccccc1OCC	9.53% (inactive)
COCCOC(=O)C1=C(C)Nc2ncnn2C1c1ccc(F)cc1 (stereo not given)	3.85% (inactive)
CCCCOc1ccc(C(=O)Nn2cnnc2)cc1	0.185% (inactive)
O=C(CNS(=O)(=O)c1ccc(Br)s1)N1CCN(c2ncccn2)CC1	-4.04% (inactive)
CCN(CC)CCCN(Cc1cc2cc(OC)ccc2[nH]c1=O)C(=O)Nc1ccccc1	3.46% (inactive)
CN(C)CCCn1c(N)c(C#N)c2nc(C#N)c(C#N)nc21	-3.03% (inactive)
CCOC(=O)C(C)(C)Sc1nc2c(cnn2-c2ccc(C)cc2)c(=O)[nH]1	-16.5% (inactive)
COC(=O)c1ccc(CSc2nnc(-c3ccncc3)o2)o1	4.48% (inactive)
CC1(C)Cc2nc3oc4c(N(CCO)Cc5ccccc5)ncnc4c3cc2CO1	4.17% (inactive)
CCCCc1n[nH]c2c1C(=O)CC(C)(C)C2	13.4% (inactive)
CCOc1ccc(NC(=O)C2CC(=O)N(C(C)C)C2)cc1 (stereo not given)	7% (inactive)
C=C(C)CSc1nnc(-c2cccc(S(=O)(=O)N(C)C)c2)n1-c1cc(OC)ccc1OC	4.91% (inactive)
N#Cc1c(NC(=O)c2ccc(Br)o2)n(-c2ccccc2)c2nc3ccccc3nc12	-0.255% (inactive)
CCCC(=O)Nc1cc(C)c(NC(=O)c2ccccn2)cn1	9.38% (inactive)
CCOC(=O)c1sc2ncn(/N=C/N(C)C)c(=O)c2c1C	5.85% (inactive)
O=C(c1ccco1)N1CCN(C(=O)c2cc3c(s2)-c2ccccc2OC3)CC1	2.87% (inactive)
Cn1c(-c2ccccc2)c(CCO)c2ccccc21	-2.71% (inactive)
CC(C)(C)OC(=O)N1CCCC1C(=O)N1CCc2ccccc21 (stereo not given)	-4.58% (inactive)

SMILES	differential viability (reversal)
Fc1ccc(C(c2nnnn2Cc2ccco2)N2CCN(C3CCCCC3)CC2)cc1 (stereo not given)	5.67% (inactive)
Cc1c(C(=O)NCc2cccnc2)oc2ccc(S(=O)(=O)N3CCCCC3)cc12	-20.9% (inactive)
COc1ccc(-c2cc(C(=O)NCCc3ccccc3)no2)cc1OC	3.29% (inactive)
O=C(NCc1ccccc1)C1CCN(S(=O)(=O)N2CCCCCC2)CC1	3.6% (inactive)
CC1(C)CC(=O)C(CC2=C(O)CC(C)(C)CC2=O)=C(O)C1	10.5% (inactive)
Cn1c(=O)c2c(nc(SCC(=O)NCc3ccco3)n2C)n(C)c1=O	-0.15% (inactive)
COc1ccc(-c2noc(-c3cc(Cl)ccc3Cl)n2)cc1OC	18.4% (inactive)
CCn1c(=O)cc(SCC(=O)NCCN2CCN(Cc3ccccc3)CC2)c2ccccc21	7.1% (inactive)
CC(=O)Nc1cccc(NC(=O)c2oc3ccccc3c2C)c1	-12.4% (inactive)
CN1CCN(c2oc(COc3ccc(-c4ccccc4)cc3)nc2C#N)CC1	17.7% (inactive)
Clc1ccc2nc(N3CCCCC3)[nH]c2c1	11.6% (inactive)
CN1CCc2nc(SCC(=O)Nc3ccc(F)cc3)c(C#N)cc2C1	-4.23% (inactive)
CCCCC(=O)NCCc1ccc(S(N)(=O)=O)cc1	9.4% (inactive)
Cc1onc(-c2c(Cl)cccc2Cl)c1C(=O)N1CCc2ccccc21	-24.3% (inactive)
Cc1ccc(S(=O)(=O)NCCCCC(NC(=O)OC(C)(C)C)C(=O)O)cc1 (stereo not given) (tested in a mixture with another compound)	7.71% (inactive)
N#CC1=C(N)SC(N)=C(C#N)C1c1ccc(C(F)(F)F)cc1	-4.95% (inactive)
C=Cn1c(C(=O)O)cc(CC)c1-c1ccccc1	2.8% (inactive)
Cc1nc2cccc(C(=O)NC3CCCCC3)c2o1	8.96% (inactive)
O=C(CCn1nc(-c2ccc(Cl)cc2)ccc1=O)N1CCN(c2ccccn2)CC1	-4.79% (inactive)
COc1ccc(-c2nnc(SCC#N)o2)cc1	13.6% (inactive)

Same assay, conditions: H69AR cells + 2 uM doxorubicin, CellTiter-Glo, 72 h; measured here: viability with 2 uM doxorubicin; at 10 µM; stronger effect = lower value

SMILES	viability
CCC(c1nnnn1CCOC)N(Cc1ccc(C)cc1)Cc1cc2cc(OC)ccc2[nH]c1=O (stereo not given)	64.7%
COc1ccccc1-c1nnc(SCc2ccccn2)n1C	91.4%
CCCCOCCCNC(=O)c1ccccc1OCC	78.2%
COCCOC(=O)C1=C(C)Nc2ncnn2C1c1ccc(F)cc1 (stereo not given)	82%
CCCCOc1ccc(C(=O)Nn2cnnc2)cc1	89.4%
O=C(CNS(=O)(=O)c1ccc(Br)s1)N1CCN(c2ncccn2)CC1	98.7%
CCN(CC)CCCN(Cc1cc2cc(OC)ccc2[nH]c1=O)C(=O)Nc1ccccc1	74.3%
CN(C)CCCn1c(N)c(C#N)c2nc(C#N)c(C#N)nc21	93.1%
CCOC(=O)C(C)(C)Sc1nc2c(cnn2-c2ccc(C)cc2)c(=O)[nH]1	96.3%
COC(=O)c1ccc(CSc2nnc(-c3ccncc3)o2)o1	95.8%
CC1(C)Cc2nc3oc4c(N(CCO)Cc5ccccc5)ncnc4c3cc2CO1	82.1%
CCCCc1n[nH]c2c1C(=O)CC(C)(C)C2	83.5%
CCOc1ccc(NC(=O)C2CC(=O)N(C(C)C)C2)cc1 (stereo not given)	92.7%
C=C(C)CSc1nnc(-c2cccc(S(=O)(=O)N(C)C)c2)n1-c1cc(OC)ccc1OC	90.9%
N#Cc1c(NC(=O)c2ccc(Br)o2)n(-c2ccccc2)c2nc3ccccc3nc12	85.5%
CCCC(=O)Nc1cc(C)c(NC(=O)c2ccccn2)cn1	90.1%
CCOC(=O)c1sc2ncn(/N=C/N(C)C)c(=O)c2c1C	94.1%
O=C(c1ccco1)N1CCN(C(=O)c2cc3c(s2)-c2ccccc2OC3)CC1	94.2%
Cn1c(-c2ccccc2)c(CCO)c2ccccc21	97.4%
CC(C)(C)OC(=O)N1CCCC1C(=O)N1CCc2ccccc21 (stereo not given)	89.4%

SMILES	viability
Fc1ccc(C(c2nnnn2Cc2ccco2)N2CCN(C3CCCCC3)CC2)cc1 (stereo not given)	88.5%
Cc1c(C(=O)NCc2cccnc2)oc2ccc(S(=O)(=O)N3CCCCC3)cc12	91.4%
COc1ccc(-c2cc(C(=O)NCCc3ccccc3)no2)cc1OC	86.6%
O=C(NCc1ccccc1)C1CCN(S(=O)(=O)N2CCCCCC2)CC1	93.1%
CC1(C)CC(=O)C(CC2=C(O)CC(C)(C)CC2=O)=C(O)C1	91.8%
Cn1c(=O)c2c(nc(SCC(=O)NCc3ccco3)n2C)n(C)c1=O	93.6%
COc1ccc(-c2noc(-c3cc(Cl)ccc3Cl)n2)cc1OC	88.1%
CCn1c(=O)cc(SCC(=O)NCCN2CCN(Cc3ccccc3)CC2)c2ccccc21	77.3%
CC(=O)Nc1cccc(NC(=O)c2oc3ccccc3c2C)c1	81.3%
CN1CCN(c2oc(COc3ccc(-c4ccccc4)cc3)nc2C#N)CC1	60.5%
Clc1ccc2nc(N3CCCCC3)[nH]c2c1	80.3%
CN1CCc2nc(SCC(=O)Nc3ccc(F)cc3)c(C#N)cc2C1	101%
CCCCC(=O)NCCc1ccc(S(N)(=O)=O)cc1	87.7%
Cc1onc(-c2c(Cl)cccc2Cl)c1C(=O)N1CCc2ccccc21	85.9%
Cc1ccc(S(=O)(=O)NCCCCC(NC(=O)OC(C)(C)C)C(=O)O)cc1 (stereo not given) (tested in a mixture with another compound)	96.8%
N#CC1=C(N)SC(N)=C(C#N)C1c1ccc(C(F)(F)F)cc1	89.3%
C=Cn1c(C(=O)O)cc(CC)c1-c1ccccc1	104%
Cc1nc2cccc(C(=O)NC3CCCCC3)c2o1	84.2%
O=C(CCn1nc(-c2ccc(Cl)cc2)ccc1=O)N1CCN(c2ccccn2)CC1	95.9%
COc1ccc(-c2nnc(SCC#N)o2)cc1	89.1%
